One may read the inhibition as the relative decrease from the control value, in per cent.

Out of some 330,000 compounds screened, about 1,300 (0.39%) were called active. The sample holds actives, similar compounds and a random draw of the others, so the mix is not that of the screen.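 Rule for the calls: active = percent inhibition above a cutoff equal to the mean of all tested compounds plus 3 SD (cut at about 15% in these data); inactive = the rest.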

In the test the target is Protein-arginine deiminase type-4 (Homo sapiens) (UniProt Q9UM07). Kind of test: human PAD4 inhibitors, primary screen, biochemical, fluorescence polarization, 1536-well format (AID 485272).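 Note: 0% = PAD4 with RCA probe and DMSO and 100% = probe without PAD4.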 The following applies: recombinant PAD4, RCA probe fluorescence polarization; at 6.36 µM; active compounds read high. On the technique in general: Polarisation of emitted light reports the rotation of a fluorescent probe.
Protein-arginine deiminase type-4 (Homo sapiens), sequence (Q9UM07 whole entry, looked up): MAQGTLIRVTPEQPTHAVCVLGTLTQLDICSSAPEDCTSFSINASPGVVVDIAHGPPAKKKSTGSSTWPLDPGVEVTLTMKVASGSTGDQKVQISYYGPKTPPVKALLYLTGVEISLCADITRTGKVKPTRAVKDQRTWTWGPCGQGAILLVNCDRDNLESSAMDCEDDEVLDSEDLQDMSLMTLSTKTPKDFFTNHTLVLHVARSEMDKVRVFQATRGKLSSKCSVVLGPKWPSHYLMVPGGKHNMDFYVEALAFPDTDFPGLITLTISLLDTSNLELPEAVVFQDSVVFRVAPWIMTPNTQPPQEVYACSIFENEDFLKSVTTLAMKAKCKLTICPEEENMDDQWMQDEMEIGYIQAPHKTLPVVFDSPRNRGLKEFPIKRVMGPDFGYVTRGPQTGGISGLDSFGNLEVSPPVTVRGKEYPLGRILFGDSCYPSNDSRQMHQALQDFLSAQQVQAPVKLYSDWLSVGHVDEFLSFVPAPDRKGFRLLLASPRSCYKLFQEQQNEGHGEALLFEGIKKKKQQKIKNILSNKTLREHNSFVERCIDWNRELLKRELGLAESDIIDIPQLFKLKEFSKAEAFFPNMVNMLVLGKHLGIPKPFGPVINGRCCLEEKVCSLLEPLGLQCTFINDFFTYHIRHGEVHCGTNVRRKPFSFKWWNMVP
As for `CC(C)N(CC#CCC1(O)c2ccccc2-c2ccccc21)C(C)C`, the inhibition is 2.13% (inactive).

As for `COc1ccccc1C1=NCc2nnc(CSC)n2-c2ccc(Cl)cc21`, the inhibition was 21.5% (active). With `Cc1cccc(-n2c(O)c(C=NC34CN5CN(CN(C5)C3)C4)c(=O)[nH]c2=O)c1` the figure was 6.25% (inactive). `CCOC(=O)c1c(N)n(Cc2ccccc2)c2nc3ccccc3nc12`: the inhibition was 42.1% (active). `CN1CCN(Cc2ccccc2C(F)(F)F)CC1`: the inhibition is 6.58% (inactive). With `COc1ccc(CN2CCN(c3ccccc3F)CC2)c(OC)c1`, the inhibition was -6.62% (inactive). As for `COc1cc(Cn2c(N)c(C(=O)NCc3ccco3)c3nc4ccccc4nc32)cc(OC)c1OC`, the inhibition was -2.07% (inactive). In the case of `O=C(COc1ccc2ccccc2c1)N1CCN(Cc2ccncc2)CC1`, the inhibition was 3.09% (inactive). For `Cc1ccc(N2C(=O)NC(=O)C(CCc3ccncc3)(Cc3cccc(Cl)c3Cl)C2=O)cc1` (stereo not given), the inhibition was 1.57% (inactive). With `CC/C(=N\NC(=O)c1ccccc1O)c1c(O)n(Cc2ccccc2)c(=O)[nH]c1=O` the figure was -6.35% (inactive).

For the origin of these results see PubChem BioAssay AID485272 (The Scripps Research Institute Molecular Screening Center, 2010).
